Assay outcomes as filed in PubChem.
Many of the other results were omitted from the sample, so hits are more common in it than they were.
HTT ATP protect: protects HTT-Q103 PC12 cells, measured by ATP | 230,000 tested, 0.14% active | AID 1471 | Potency, µM (titrated, usually from 56.4 µM), without a hit: cytoprotection (ATP increase), most hits filed as activators | PC12 HTT-Q103 induced, cytoprotection, ATP luminescence, 40 h; further: % of control where 0% means no effect; nearly all actives have a fitted effect of over 45% in size
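PC12 cells stably carrying ecdysone-inducible Htt exon 1 (Q103)–GFP were induced with 100 nM tebufenozide (final) alongside library compounds in a dose series. Cytoprotection was scored as retained ATP by ATPlite luminescence.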
Epigenetic reg: derepresses silenced GFP reporter in murine cells. murine LDR cells, GFP reporter derepression, 30 h. Potency, µM (doses to about 53.9 µM), without a hit: top-dose GFP activation, hits mostly activators. 280,000 tested, 0.2% active; further: % of control where 0% means no effect; nearly all actives have a fitted effect of over 60% in size
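Reporter derepression read as number of fluorescent GFP-positive objects, 20-120 um in size, counted by laser-scanning cytometer. Mouse LDR line with an epigenetically silenced CMV-GFP locus; compound incubation 30 h, 37 C.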
PTAP TSG101 blk: blocks PTAP/TSG101 interaction to inhibit HIV-1 budding; Q99816; Fluorescence polarization, FITC-PTAP peptide / Tsg101 binding; Potency, µM (titrated, usually from 115 µM), for inactives: at the top dose activity change, negative = inhibition, usual class: inhibitors; 340,000 tested, under 10 active; AID 493005; active means well fitted inhibition curve with a large enough effect in the main read-out, with a control signal flat, not every such curve was filed as active; inconclusive means small, poorly fitted or top-dose-only effect, or effect the other way, or a change in a side signal; inactive means no such curve, though single readings can be large or run the other way; further: % of control where 0% means no effect
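FP read-out: FITC-PTAP peptide, 50 nM final, binding Tsg101 binding domain, 10 uM final; 20 min, r.t.; 10 mM HEPES pH 7.5, 0.15 M NaCl, 0.01% Tween 20, 3 mM EDTA, 0.1 mM TCEP.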
PINK1 modulator: modulators of PINK1 expression | PINK1 immunofluorescence, high-content cytometry, 24 h | Potency, µM (doses to about 76.6 µM), for the others: at the top dose activation (PINK1 increase), hits mostly activators | 410,000 tested, 0.2% active; active means well fitted activation curve with a large enough effect; inconclusive means small, poorly fitted or top-dose-only effect; cell line not stated here; further: % of control where 0% means no effect; nearly all actives have a fitted effect of over 65% in size
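Decision-based qHTS: stable cells, 24 h exposure to five compound concentrations, CCCP as control. Fixed cells stained for PINK1 plus nuclear, mitochondrial and cell markers, cytometer read.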
HttQ103 aggreg: reduces HttQ103-GFP aggregates in PC12 cells; PC12 HttQ103-GFP aggregates, Acumen cytometry, 40 h; 220,000 tested, 1.1% active; Potency, µM (series often up to 46.1 µM), inactives show at the top dose activity change, negative = inhibition, most hits filed as inhibitors; further: on the % scale 0 is the no-effect control and ±100 the full control effect; nearly all actives have a fitted effect of over 60% in size
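Aggregate formation scored by laser-scanning cytometer (488 excitation, 500–530 emission) in lysed PC12 cells expressing Q103-GFP after 100 nM tebufenozide induction; library tested in dose series, with ATPLite reagent added in the multiplex.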
Anesthetic bind: binds horse apoferritin like a general anesthetic; P02791; apoferritin/1-aminoanthracene competitive binding, fluorescence; Potency, µM (titrated, usually from 77.5 µM), for inactives: top-dose activity change, negative = displacement, most hits filed as inhibitors; 350,000 tested, 0.074% active; further: on the % scale 0 is the no-effect control and ±100 the full control effect; nearly all actives have a fitted effect of over 20% in size
Target sequence (P02791 2-175 limits assumed): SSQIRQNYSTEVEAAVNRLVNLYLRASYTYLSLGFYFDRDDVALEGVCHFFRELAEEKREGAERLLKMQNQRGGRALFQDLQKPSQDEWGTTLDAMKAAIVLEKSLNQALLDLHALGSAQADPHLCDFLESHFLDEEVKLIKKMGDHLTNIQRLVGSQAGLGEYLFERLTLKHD
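In PBS, apoferritin at 10 uM is loaded with 1-AMA from a 50% saturated solution. After 10 min of compound exposure at ambient temperature, reduced 535 nm fluorescence indicates probe displacement.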
Starred values were filed as active, the others as inactive; ? = inconclusive; . = not tested or not shown; [ ] = remark or other dose. Unless noted, the call rests on the fitted dose curve; in most records, active means well fitted curve in the direction sought with a large enough effect; inconclusive means small, poorly fitted or top-dose-only effect, or another doubt; inactive means no such curve, though single readings can be large; an effect the other way counts as inactive or inconclusive. Potency means the concentration at half of the fitted maximal effect.

SMILES	HTT ATP protect	Epigenetic reg	PTAP TSG101 blk	PINK1 modulator	HttQ103 aggreg	Anesthetic bind
CO[C@@H]1COC(=O)C/C=C\[C@@H](C)[C@H](OC)COC(=O)[C@H](COCc2ccccc2)NC(=O)C/C=C\[C@H]1C	3.2µM*	-2%[10.1 µM]	.	.	.	7%[15.3 µM]
OCc1ccc(O)c2ncccc12	-62%	?	-2%	?	10µM*	-14%
C/C(=C\c1ccco1)CN1CCOc2ccc(CN3CCC(Oc4cccnc4)CC3)cc2C1	.	.	.	-1%	.	.
Cc1cc(/C=C/c2c(C)cnc3ccccc23)ccc1N(C)C	.	.	.	6%	.	.
Cc1sc2cc3c(c(C(=O)c4ccccc4)[n+]2c1C)-c1cccc2cccc-3c12	.	-1%	-1%	?	8.9µM*	-6%
O=C(Oc1c(Cl)cc(Cl)c2cccnc12)c1cccs1	-61%[10 µM]	?	-6%	-1%	10µM*	?
CC(C)(C)C1CCC2(CC1)C(C#N)=C(SCC(=O)Nc1ccccc1)NC(=O)C2C#N (centres undefined)	-46%	-1%	-3%	22µM*	?	-16%
COc1ccc(-c2onc(C)c2C)cc1S(=O)(=O)Nc1cc(Cl)ccc1C	.	5%	.	7%	.	6%
O=[N+]([O-])c1ccc(-c2nc3ccc([N+](=O)[O-])cc3[nH]2)cc1	-94%	-1%	1%	?	18µM*	-11%
COC(=O)[C@@H]1CCCN1C(=O)c1cc(NC(=O)c2ccccc2)cc2ncn(C3CCCC3)c12	.	.	.	0%	.	.
O=C1C2=C(C(=O)c3ccccc31)C1O[C@](CCCCN3C(=O)c4ccccc4C3=O)(Cc3c1ccc1ccccc31)O2	.	.	.	.	.	-14%[15.3 µM]
O=C(Nc1ccccc1Cl)c1ccc(C(=O)Nc2ccccc2Cl)cc1	.	.	-7%	-2%	.	.
O=C(c1cnn(-c2nccc(-c3ccccc3F)n2)c1C1CC1)N1CCN(CCO)CC1	.	.	.	0%	.	.
O=C(Cc1ccc(Br)cc1)Nc1ncc([N+](=O)[O-])s1	2%[10 µM]	-3%	1%	25µM*	18%[9.22 µM]	-6%
O=C(COc1ccccc1)NC1CCCCC1	.	-1%	-4%	0%	-2%	0%
O=C(Nc1cccc(C(F)(F)F)c1)N1CCC(c2nc(-c3ccc(F)cc3)no2)CC1	-16%[10 µM]	4%	.	16%[38.3 µM]	22µM*	-9%
O=C(NC1C/C(=N/O)c2cc3c(cc21)OCO3)C(F)(F)F (centres undefined)	4µM*	5%	2%	0%	?	-2%
Nc1nc[nH]c(=O)c1N	.	.	.	0%	.	.
CCC(=O)NC(c1ccc(C)cc1)c1cc(Cl)c2cccnc2c1O (centres undefined)	.	.	-1%	2%	.	.
COc1cccc(/C=N/Nc2ncnc(Cl)c2N)c1O	-86%[10 µM]	0%	-6%	?	?	-3%
CC(C)COCc1ccc(O)c2ncccc12	-153%	?	-5%	14%	10µM*	-12%
O=C(NNC(=S)NC1CCCCC1)c1ccccc1O	-82%	-3%	-10%	5%	10µM*	-9%
CN(C)c1ccc(N=Nc2ccccc2C(=O)OCC(=O)NC2CCCC2)cc1	-20%[10 µM]	0%	5%	11%	6.3µM*	-17%
COc1cc(=O)n2c(c1C(=O)NCc1ccc3c(c1)OCO3)CCN(C(=O)c1ccc(C)cc1)CC2	.	.	.	0%	.	.
CC(C)(C)OC(=O)NCCc1nnc(S(=O)(=O)Cc2ccc(Cl)cc2Cl)o1	10%[0.074 µM]	1%	-2%	-3%	20µM*	?
